Reference: PubChem BioAssay AID1159554 (Broad Institute, 2015)
Screen size: about 94,000 compounds; about 2,100 (2.2%) were called active. Rule as the data show it: active = activity change below about -80%; inconclusive = no clear call, values can overlap the other calls; inactive = above that. The sample as a whole holds a higher share of actives than the screen did.

test: Dd2 malaria parasite growth inhibition – SYBR Green fluorescence, single dose replicates, primary screen (AID 1159554); conditions: P. falciparum Dd2 growth, 72 h, at 10 µM, active compounds read low

Activity change, active:
CCc1sc(N2[C@@H](C#N)[C@@H](c3ccccc3-c3ccccc3)[C@@H]2CO)nc1C -83.4%
CNC[C@H]1OCCCC[C@@H](C)Oc2ccc(NC(=O)Nc3ccc(C(F)(F)F)cc3)cc2C(=O)N([C@H](C)CO)C[C@H]1C -82.5%
CCCN(C)C[C@@H]1OCCCC[C@H](C)Oc2ccc(NS(=O)(=O)c3ccc(C)cc3)cc2C(=O)N([C@H](C)CO)C[C@@H]1C -87.8%
C[C@H](CO)N1C[C@H](C)[C@@H](CN(C)Cc2ccc(Cl)c(Cl)c2)Oc2ccc(NC(=O)Nc3ccc(C(F)(F)F)cc3)cc2CC1=O -87.2%
O=C1CN(S(=O)(=O)c2ccccc2)C[C@H]2[C@H](c3ccc(C#CCc4ccccc4)cc3)[C@@H](CO)N12 -82.9%
COc1ccc2c3c([nH]c2c1)[C@H](CO)N(Cc1ccccc1Cl)CC31CN(C(=O)C2CC2)C1 -92.3%
C[C@@H]1CN([C@H](C)CO)C(=O)c2cccc(NC(=O)Nc3cccc4ccccc34)c2O[C@@H]1CN(C)C(=O)Nc1ccc(F)cc1 -95.3%
COc1cccc(CN2CC3(CN(Cc4ccccn4)C3)c3c([nH]c4cc(OC)ccc34)[C@@H]2CO)c1 -87.9%
C[C@H]1CCCCO[C@@H](CN(C)C(=O)C2CCCCC2)[C@@H](C)CN([C@@H](C)CO)C(=O)c2cc(NS(=O)(=O)c3cccs3)ccc2O1 -83.8%

Activity change, inactive:
COc1cccc(-c2ccc3n(c2=O)C[C@H]2[C@H](CO)[C@@H](C(=O)NC4CCCC4)[C@@H]3N2C)c1 2.57%
CC(=O)N(C)C[C@@H]1Oc2cc(-c3cncnc3)ccc2S(=O)(=O)N([C@@H](C)CO)C[C@H]1C 21.6%
CO[C@H]1CN(C)C(=O)c2cc(NC(=O)Nc3cccc(F)c3)ccc2OC[C@H](C)N(C(C)=O)C[C@H]1C -27.3%
COc1ccc2c3c(n(C)c2c1)[C@@H](CO)N(Cc1ccncc1)CC31CN(C(=O)Nc2cccc(F)c2)C1 -46.3%
C[C@@H]1CN([C@@H](C)CO)C(=O)c2cccc(NC(=O)c3cnccn3)c2O[C@H]1CN(C)Cc1ccc(-c2ccccc2)cc1 -64.1%
O=C(c1ccc(F)cc1)N1CC2(C1)[C@H](c1ccccc1)[C@@H](CO)N2Cc1ccccn1 -24.5%
CCCN1C[C@H](C)[C@H](OC)CN(C)C(=O)c2cc(NC(=O)NC3CCCC3)ccc2OC[C@H]1C 20%
COCC(=O)Nc1ccc2c(c1)OC[C@H](C)N(C(=O)Cc1ccccn1)C[C@H](C)[C@@H](OC)CN(C)C2=O 41.2%
C[C@@H]1CCCCO[C@H](CN(C)S(C)(=O)=O)[C@@H](C)CN([C@H](C)CO)C(=O)c2cc(NC(=O)Nc3ccc4c(c3)OCO4)ccc2O1 25.2%
O=C(CC1CC1)N1CC[C@@H]2[C@@H](CO)Nc3ccc(-c4ccccc4)cc3[C@@H]21 4.83%
COC(=O)C[C@H]1CC[C@@H]2[C@@H](COc3ccc(NC(=O)Nc4ccc(Cl)cc4)cc3C(=O)N2C)O1 9.95%
C[C@@H]1CCCCO[C@H](CN(C)C(=O)NC2CCCCC2)[C@H](C)CN([C@@H](C)CO)C(=O)c2cc(NC(=O)Nc3ccc(F)cc3)ccc2O1 -11.4%
CCNC(=O)C[C@@H]1C=C[C@@H](NC(=O)C2CCOCC2)[C@@H](CO)O1 2.77%
CC(C)NC(=O)Nc1cccc2c1O[C@H](CN(C)CC1CCCCC1)[C@H](C)CN([C@H](C)CO)C2=O -26.3%
C[C@H](CO)N1C[C@H](C)[C@@H](CN(C)S(C)(=O)=O)OCCCC[C@H](C)Oc2ccc(NC(=O)Nc3ccc(C(F)(F)F)cc3)cc2C1=O 30.4%
C[C@@H]1CN([C@@H](C)CO)C(=O)Cc2cc(NC(=O)C3CCCCC3)ccc2O[C@@H]1CN(C)Cc1ccc(-c2ccccc2)cc1 -20.2%
COc1ccc(NC(=O)Nc2ccc3c(c2)C(=O)N([C@@H](C)CO)C[C@H](C)[C@@H](CN(C)C(=O)Nc2cccc4ccccc24)OCCCC[C@@H](C)O3)cc1 -66%
C/C=C/c1ccccc1[C@H]1[C@@H](C#N)N(C(=O)Cc2ccccn2)[C@@H]1CO 1.87%
CC(C)CC#Cc1ccc([C@@H]2[C@@H](CO)N3C(=O)CN(C(=O)Nc4ccc(F)cc4)C[C@H]23)cc1 -28.4%
COc1ccc2c3c([nH]c2c1)[C@H](CO)N(Cc1ccccc1OC)CC31CCN(S(=O)(=O)c2ccccc2)CC1 -79.1%
CO[C@H]1CN(C)C(=O)c2ccc(NC(=O)Nc3ccc4c(c3)OCO4)cc2OC[C@H](C)NC[C@H]1C 0.516%
COc1ccc2c3c([nH]c2c1)[C@@H](CO)N(C(=O)NC(C)C)CC31CCN(C(=O)c2ccccn2)CC1 -13%
COc1ccc2c3c([nH]c2c1)[C@H](CO)N(Cc1nccs1)CC31CCN(Cc2cccnc2)CC1 -58.7%
CCS(=O)(=O)N1[C@H](CO)[C@@H](c2ccccc2)C12CN(C(=O)c1ccccc1F)C2 -5.45%
C[C@@H]1CN([C@H](C)CO)C(=O)Cc2cc(NC(=O)Nc3ccc4c(c3)OCO4)ccc2O[C@H]1CN(C)Cc1ccc(C(=O)O)cc1 21.4%
C[C@H](CO)N1C[C@H](C)[C@@H](CN(C)C(=O)Cc2cccnc2)Oc2ncc(-c3ccncc3)cc2C1=O 14.1%
CN1CCN(C(=O)C[C@H]2C[C@@H]3c4cc(NS(=O)(=O)c5ccc(F)cc5)ccc4O[C@@H]3[C@@H](CO)O2)CC1 -2.3%
CN(C)CC#Cc1ccc([C@@H]2[C@H](CO)N3CCCCN(C(=O)Nc4ccc(F)cc4)C[C@@H]23)cc1 -18.7%
Cc1ccc(S(=O)(=O)N(C)C[C@H]2OCc3ccccc3-c3ccccc3C(=O)N([C@@H](C)CO)C[C@@H]2C)cc1 -59.6%
N#C[C@@H]1[C@H](c2ccccc2-c2ccc(F)cc2)[C@@H](CO)N1c1ncc(-c2ccccc2)s1 27.4%
C[C@H]1CN([C@@H](C)CO)C(=O)c2c(c3ccccc3n2C)-c2ccccc2CO[C@@H]1CN(C)C(=O)Nc1ccnc(N2CCOCC2)c1 -58.1%
O=C(C1CCCC1)N1[C@H](CO)[C@H]2c3ccccc3N(S(=O)(=O)c3ccccc3)C[C@H]21 -20%
CO[C@H]1CN(C)C(=O)c2ccc(NC(=O)C3CC3)cc2OC[C@H](C)N(Cc2ccncc2)C[C@@H]1C -31.5%
